Experimental data taken from PubChem BioAssay.
Results filed as inconclusive are left out. The source made the active and inactive calls.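 The calls were made as follows, unless noted: active = percent response above 42, roughly 3 SD of non-fluorescent test compounds; inactive = the rest.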

Key:
[1] = rapamycin-like changes in RPL19A-GFP expression – cell-based, S. cerevisiae, multiplex flow cytometry, primary screen (AID 1862; in the data active = percent of DMSO control GFP below about 86%;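 also: lower values mimic rapamycin by blocking the RPL19A rise seen in DMSO cells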); conditions: S. cerevisiae RPL19A-GFP strain, flow cytometry fluorescence, 3 h; at 10 µM; stronger effect = lower value
[2] = TOR pathway GLN3 branch reporter MEP2-GFP changes – S. cerevisiae, multiplex flow cytometry, primary screen (AID 1867;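 active = GFP response, as percent of the DMSO control, above the screen-wide mean plus 3 SD, about 139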;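 also: median GFP channel fluorescence of barcode-gated MEP2-GFP cells measured by flow cytometry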); conditions: S. cerevisiae MEP2-GFP strain, 3 h, at 10 µM, stronger effect = higher value, 100% means same as DMSO wells
[3] = TOR pathway RTG branch CIT2 reporter changes – S. cerevisiae, GFP fusion, multiplex flow cytometry, primary screen (AID 1870;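 active = percent response above a set limit, the screen-wide mean plus 3 SD, cut at about 130% in these data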;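 also: barcoded CIT2-GFP strain pooled with four other GFP strains with rapamycin as positive control; median GFP fluorescence per well over plate mean of DMSO wells so 100% = DMSO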); conditions: S. cerevisiae CIT2-GFP expression, 3 h, at 10 µM, stronger effect = higher value
[4] = TOR pathway LAP4-GFP level changes – S. cerevisiae, multiplex flow cytometry, primary screen (AID 1873;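 active = GFP signal, as percent of the solvent control, above the screen mean plus 3 SD, about 149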); conditions: S. cerevisiae LAP4-GFP expression, 3 h, at 10 µM, stronger effect = higher value
[5] = yeast AGP1-GFP level changes, GLN3 branch – cell-based, multiplex flow cytometry, S. cerevisiae, primary screen (AID 1887;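 active = GFP signal above the screen-wide mean plus 3 SD, that is over about 124.5% of the solvent control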;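 also: AGP1-GFP fusion strain of S. cerevisiae within a five-strain barcoded multiplex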); conditions: 3 h, at 10 µM, stronger effect = higher value
[6] = reduced mouse 2C T cell binding to pMHC/ICAM-1 vesicles – MLPCN validation set, flow cytometry, LFA-1/ICAM-1 modulator project, pilot screen (AID 2523;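 active = response below a set limit, under 55% cells CD8-positive and vesicle-bound, and CD8 cells' 90th-percentile brightness under 279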;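 as to vesicle binding response: mean PE anti-B7-1 fluorescence of CD8+ cells relative to row control; 100% = QL9-loaded vesicles with DMSO vehicle in the same plate row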); conditions: 2C mouse CD8+ T cells, at 7 µM, stronger effect = lower value; double positive events: measured here: CD8+/vesicle+ event percentage
[7] = target: Integrin beta-1 (Homo sapiens) + Integrin alpha-4 (Homo sapiens) (UniProt P13612+P05556); experiment: alpha4beta1 integrin LIBS antibody binding reduction – U937 cells, HUTS-21 mAb, flow cytometry, validation set, VLA-4 allosteric modulator project, pilot screen (AID 2674;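 active = inhibition above 50%, about 3 SD of the validation set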;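 also: antibody binding induced by the VLA-4 ligand LDV present at three times its Kd; 0% = LDV ligand with antibody and no compound and 100% = antibody without LDV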); conditions: HUTS-21 LIBS mAb binding, at 6.7 µM, stronger effect = higher value, binding induced by LDV ligand
[8] = calorie-restriction mimetic ROS inhibitors, yeast – validation compound set, pilot screen (AID 2706;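 active = superoxide response below 65% of plate, a cut near 3 SD across the whole screen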;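 also: yeast exposed to compound for one week at 30 degrees C before staining; 100% = mean of all compound wells on the same plate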); conditions: S. cerevisiae aging, superoxide DHE fluorescence; at 10 µM; stronger effect = lower value
[9] = target: Beta-adrenergic receptor kinase 1 (Homo sapiens) (UniProt P25098); experiment: GRK2 binders displacing RNA aptamer, biochemical, validation, human GRK2, bead flow cytometry (AID 488806;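 active = aptamer binding inhibition above 30%, about 3 SD of noise from non-fluorescent compounds; inactive = inhibition at or below 30%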); conditions: bead-bound GRK2, FAM-aptamer displacement, at 10 µM, stronger effect = higher value
[10] = target: Beta-2 adrenergic receptor (Homo sapiens) (UniProt P07550); experiment: agonist-induced loss of surface beta2AR – cell-based, FAP fluorogen, flow cytometry, validation set, pilot screen (AID 504459); conditions: Am2.2-beta2AR cells, at 10 µM, stronger effect = higher value;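 also: agonist-driven loss of surface beta2AR via internalization measured by FAP dye flow cytometry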
[11] = target: AP-2 complex subunit beta (Homo sapiens) (UniProt P63010); experiment: beta-arrestin/AP2 interaction blockers – biochemical, validation set, GST-AP2 beads, flow cytometry, pilot screen (AID 504541;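 active = inhibition above 54%, about 3 SD of non-fluorescent compounds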;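 also: AP2 carries R879A mutation and is captured from E. coli lysate; bead-bound FITC arrestin peptide fluorescence measuring arrestin peptide binding to AP2; 0% = DMSO wells and 100% = excess unlabeled arrestin peptide control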); conditions: FITC arrestin peptide, at 10 µM, stronger effect = higher value, AP2 beta2 appendage fragment, R879A mutant
[12] = cytosolic pH regulators acting via V-ATPase – S. cerevisiae, pHLuorin, HTS validation (AID 504600; in the data active = response above about 15%;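 also: plate controls were DMSO for no effect and reference compound for full effect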); conditions: V-ATPase proton transport, at 10 µM, stronger effect = higher value
[13] = system: anti-desmoglein-3 scFv antibody binding to human DSG3; experiment: blockers of pathogenic pemphigus antibody–desmoglein-3 binding – biochemical, validation compound set, bead-based, flow cytometry, pilot screen (AID 588368;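 active = binding below the plate cutoff, the plate median minus 3 SD, with a reading above zero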;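 also: signal is the median channel fluorescence of bead-bound GFP antibody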); conditions: Protein G beads, DSG3-Fc, scFv-GFP binding, at 10 µM, stronger effect = lower value
[14] = Nile Red efflux blockade in pump-expressing yeast – validation compound set, multiplex, phenotypic, pilot screen (AID 588506;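 active = efflux inhibition above 0.42, the validation set average plus 4 SD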;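 also: Nile Red retained in cells so higher fluorescence means more efflux inhibition; 0 = negative control wells and 1 = enniatin B 25 µM full block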); conditions: S. cerevisiae pump-expressing triplex, Nile Red efflux flow cytometry; at 10 µM; stronger effect = higher value; the pumps come from Candida albicans
[15] = target: ATP-binding cassette sub-family B member 6 (Homo sapiens) (UniProt Q9NP58); experiment: blockers of ABCB6-driven porphyrin uptake – K562-ABCB6 cells, flow cytometry, validation set, pilot screen (AID 588550;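 active = inhibition above the screen-wide mean plus 3 SD, about 51%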;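 also: 0% = DMSO wells and 100% = benzethonium chloride 70 µM positive control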); conditions: K562-ABCB6 porphyrin accumulation, 1 h, at 10 µM, stronger effect = higher value
[16] = AML differentiation inducers, ER-HoxA9 marrow cells – cell-based, GFP/MAC1 double positive, flow cytometry, validation set, primary screen (AID 588685;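 active = differentiation response of at least 50%, scaled between solvent and reference control, from cells with both markers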;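 also: compound exposure lasts four days before antibody staining and flow analysis; 0% = DMSO wells and 100% = 5 µM fulvestrant positive control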); conditions: stronger effect = higher value, normalized: vehicle 0, fulvestrant 100

Chain of Beta-2 adrenergic receptor (Homo sapiens) (P07550 whole entry, looked up): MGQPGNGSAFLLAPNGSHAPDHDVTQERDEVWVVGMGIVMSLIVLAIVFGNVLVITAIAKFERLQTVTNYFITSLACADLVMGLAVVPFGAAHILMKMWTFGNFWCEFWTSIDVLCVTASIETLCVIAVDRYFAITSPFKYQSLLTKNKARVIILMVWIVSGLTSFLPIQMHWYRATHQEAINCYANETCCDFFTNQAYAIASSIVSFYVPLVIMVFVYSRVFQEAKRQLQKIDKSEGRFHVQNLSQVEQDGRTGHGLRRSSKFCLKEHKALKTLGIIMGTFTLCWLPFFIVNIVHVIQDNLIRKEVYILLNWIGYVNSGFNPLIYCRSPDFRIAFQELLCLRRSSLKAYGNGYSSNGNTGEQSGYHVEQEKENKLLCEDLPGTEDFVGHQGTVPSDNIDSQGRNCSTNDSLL
Chain of Beta-adrenergic receptor kinase 1 (Homo sapiens) (P25098 whole entry, looked up): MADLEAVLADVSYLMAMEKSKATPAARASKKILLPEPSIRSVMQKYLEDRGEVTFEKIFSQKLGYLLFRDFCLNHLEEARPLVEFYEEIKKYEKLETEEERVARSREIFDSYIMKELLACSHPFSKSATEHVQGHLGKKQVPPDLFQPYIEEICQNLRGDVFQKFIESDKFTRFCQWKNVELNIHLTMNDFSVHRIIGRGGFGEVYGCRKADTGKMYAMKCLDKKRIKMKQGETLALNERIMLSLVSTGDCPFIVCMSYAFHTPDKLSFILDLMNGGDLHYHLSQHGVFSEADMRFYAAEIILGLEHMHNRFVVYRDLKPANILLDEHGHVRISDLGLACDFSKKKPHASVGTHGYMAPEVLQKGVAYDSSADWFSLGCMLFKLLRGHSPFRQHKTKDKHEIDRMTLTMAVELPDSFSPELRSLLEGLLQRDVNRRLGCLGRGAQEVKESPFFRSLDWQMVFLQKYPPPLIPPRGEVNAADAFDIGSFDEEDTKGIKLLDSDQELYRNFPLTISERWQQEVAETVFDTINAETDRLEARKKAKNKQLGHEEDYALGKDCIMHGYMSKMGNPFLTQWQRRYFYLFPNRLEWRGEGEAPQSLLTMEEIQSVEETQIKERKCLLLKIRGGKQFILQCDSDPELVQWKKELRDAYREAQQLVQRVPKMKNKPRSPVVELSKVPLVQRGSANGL
Chain of Integrin beta-1 (Homo sapiens) + Integrin alpha-4 (Homo sapiens) (P05556 whole entry, looked up): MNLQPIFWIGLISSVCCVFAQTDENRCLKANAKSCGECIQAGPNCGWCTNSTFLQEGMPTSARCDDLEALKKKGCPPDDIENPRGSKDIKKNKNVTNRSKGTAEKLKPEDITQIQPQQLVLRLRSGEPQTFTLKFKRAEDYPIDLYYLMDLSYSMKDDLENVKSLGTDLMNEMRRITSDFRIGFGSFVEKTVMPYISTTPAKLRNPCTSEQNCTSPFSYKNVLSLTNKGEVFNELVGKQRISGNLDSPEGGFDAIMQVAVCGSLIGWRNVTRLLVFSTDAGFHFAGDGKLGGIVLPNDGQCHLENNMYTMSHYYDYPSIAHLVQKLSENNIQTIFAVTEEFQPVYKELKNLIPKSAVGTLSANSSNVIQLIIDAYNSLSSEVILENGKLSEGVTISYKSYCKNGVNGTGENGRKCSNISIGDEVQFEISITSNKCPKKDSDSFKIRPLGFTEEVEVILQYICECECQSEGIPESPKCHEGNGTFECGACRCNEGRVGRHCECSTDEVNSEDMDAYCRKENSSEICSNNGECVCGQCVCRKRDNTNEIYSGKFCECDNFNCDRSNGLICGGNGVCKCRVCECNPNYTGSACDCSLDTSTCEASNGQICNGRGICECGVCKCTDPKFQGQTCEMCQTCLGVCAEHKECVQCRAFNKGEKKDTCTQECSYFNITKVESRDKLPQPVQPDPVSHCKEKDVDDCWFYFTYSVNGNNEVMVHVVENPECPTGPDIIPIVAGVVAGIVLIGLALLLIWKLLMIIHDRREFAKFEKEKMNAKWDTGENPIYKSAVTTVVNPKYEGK
Chain of Integrin beta-1 (Homo sapiens) + Integrin alpha-4 (Homo sapiens) (P13612 whole entry, looked up): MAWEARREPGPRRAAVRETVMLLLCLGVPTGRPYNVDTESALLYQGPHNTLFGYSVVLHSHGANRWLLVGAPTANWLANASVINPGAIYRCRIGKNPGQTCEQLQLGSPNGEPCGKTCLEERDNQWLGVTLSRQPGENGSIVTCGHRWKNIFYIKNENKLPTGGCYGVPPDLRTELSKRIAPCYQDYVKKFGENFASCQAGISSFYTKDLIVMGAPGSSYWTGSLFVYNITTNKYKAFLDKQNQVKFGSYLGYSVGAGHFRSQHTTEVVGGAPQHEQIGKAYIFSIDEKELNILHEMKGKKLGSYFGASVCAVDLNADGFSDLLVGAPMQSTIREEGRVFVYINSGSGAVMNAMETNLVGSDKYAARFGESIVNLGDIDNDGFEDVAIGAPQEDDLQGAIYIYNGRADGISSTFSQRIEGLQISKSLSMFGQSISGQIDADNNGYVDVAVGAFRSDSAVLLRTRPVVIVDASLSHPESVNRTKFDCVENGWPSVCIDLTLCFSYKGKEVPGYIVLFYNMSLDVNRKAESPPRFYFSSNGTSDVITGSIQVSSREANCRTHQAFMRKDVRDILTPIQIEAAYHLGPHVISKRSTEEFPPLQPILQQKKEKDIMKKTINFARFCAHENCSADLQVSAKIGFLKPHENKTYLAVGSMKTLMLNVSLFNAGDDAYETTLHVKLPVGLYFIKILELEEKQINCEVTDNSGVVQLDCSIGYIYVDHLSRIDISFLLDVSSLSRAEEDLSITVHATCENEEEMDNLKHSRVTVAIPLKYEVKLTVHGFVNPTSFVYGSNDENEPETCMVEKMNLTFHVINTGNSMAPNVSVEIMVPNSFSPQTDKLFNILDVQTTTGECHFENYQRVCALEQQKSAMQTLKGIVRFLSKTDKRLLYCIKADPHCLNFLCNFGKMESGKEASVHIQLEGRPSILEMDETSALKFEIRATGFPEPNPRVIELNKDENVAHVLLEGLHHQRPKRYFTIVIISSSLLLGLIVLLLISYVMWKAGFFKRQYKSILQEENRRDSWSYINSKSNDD
Chain of ATP-binding cassette sub-family B member 6 (Homo sapiens) (Q9NP58 whole entry, looked up): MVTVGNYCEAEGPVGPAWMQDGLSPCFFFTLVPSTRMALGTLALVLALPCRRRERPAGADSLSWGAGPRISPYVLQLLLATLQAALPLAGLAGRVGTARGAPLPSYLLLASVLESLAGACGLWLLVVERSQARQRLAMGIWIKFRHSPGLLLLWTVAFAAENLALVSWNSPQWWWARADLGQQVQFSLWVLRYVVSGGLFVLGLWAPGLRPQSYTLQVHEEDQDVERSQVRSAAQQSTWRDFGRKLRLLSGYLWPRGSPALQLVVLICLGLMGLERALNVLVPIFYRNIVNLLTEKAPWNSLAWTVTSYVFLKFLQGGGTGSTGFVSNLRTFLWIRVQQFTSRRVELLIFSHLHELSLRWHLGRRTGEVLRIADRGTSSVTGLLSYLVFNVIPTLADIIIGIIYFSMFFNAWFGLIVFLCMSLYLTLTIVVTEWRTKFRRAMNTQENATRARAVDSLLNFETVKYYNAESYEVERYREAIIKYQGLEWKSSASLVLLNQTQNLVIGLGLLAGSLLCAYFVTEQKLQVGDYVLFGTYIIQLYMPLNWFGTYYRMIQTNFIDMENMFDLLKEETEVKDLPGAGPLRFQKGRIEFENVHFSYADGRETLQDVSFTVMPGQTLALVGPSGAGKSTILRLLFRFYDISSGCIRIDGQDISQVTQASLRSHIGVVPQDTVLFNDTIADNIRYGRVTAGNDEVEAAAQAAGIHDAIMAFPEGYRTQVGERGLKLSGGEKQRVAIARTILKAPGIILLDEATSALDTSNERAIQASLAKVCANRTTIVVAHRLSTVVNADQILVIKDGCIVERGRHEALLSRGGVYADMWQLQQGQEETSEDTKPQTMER
Chain of AP-2 complex subunit beta (Homo sapiens) (P63010 whole entry, looked up, the tested form may be a part, one chain of several): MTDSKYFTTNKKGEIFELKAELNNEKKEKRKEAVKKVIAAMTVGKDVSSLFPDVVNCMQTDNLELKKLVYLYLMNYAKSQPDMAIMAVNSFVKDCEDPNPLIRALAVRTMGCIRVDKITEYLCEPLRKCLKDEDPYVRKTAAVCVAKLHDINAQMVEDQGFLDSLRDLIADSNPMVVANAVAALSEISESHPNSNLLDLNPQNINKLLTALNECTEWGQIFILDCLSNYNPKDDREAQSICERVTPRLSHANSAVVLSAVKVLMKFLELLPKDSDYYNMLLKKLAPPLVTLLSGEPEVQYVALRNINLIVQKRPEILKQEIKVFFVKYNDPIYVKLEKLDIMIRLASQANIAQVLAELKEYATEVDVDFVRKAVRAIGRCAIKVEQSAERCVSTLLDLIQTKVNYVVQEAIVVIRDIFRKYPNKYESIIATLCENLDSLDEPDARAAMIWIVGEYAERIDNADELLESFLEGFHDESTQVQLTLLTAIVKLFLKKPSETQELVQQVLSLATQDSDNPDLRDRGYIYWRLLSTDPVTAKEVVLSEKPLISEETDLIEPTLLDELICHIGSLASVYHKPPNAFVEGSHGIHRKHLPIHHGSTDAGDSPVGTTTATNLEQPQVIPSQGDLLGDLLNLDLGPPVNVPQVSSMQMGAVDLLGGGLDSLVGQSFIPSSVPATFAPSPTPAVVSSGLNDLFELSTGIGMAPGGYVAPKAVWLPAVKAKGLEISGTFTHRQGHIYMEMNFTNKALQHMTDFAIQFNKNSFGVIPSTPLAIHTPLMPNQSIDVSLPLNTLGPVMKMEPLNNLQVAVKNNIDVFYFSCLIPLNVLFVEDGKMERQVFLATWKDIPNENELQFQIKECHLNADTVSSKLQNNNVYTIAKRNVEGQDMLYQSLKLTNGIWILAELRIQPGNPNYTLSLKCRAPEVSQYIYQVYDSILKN

| Compound | percent of DMSO control GFP [1] | GFP response vs DMSO [2] | percent response of DMSO control [3] | GFP response vs DMSO [4] | GFP response, % of DMSO [5] | double positive events [6] [%] | vesicle binding response [6] | inhibition [7] | superoxide response (% of plate) [8] | aptamer binding inhibition [9] | response [10] | inhibition [11] | response [12] | binding (% of control) [13] | efflux inhibition (fraction of control) [14] | inhibition [15] | differentiation response [16] |
| --- | --- | --- | --- | --- | --- | --- | --- | --- | --- | --- | --- | --- | --- | --- | --- | --- | --- |
| CC(C)C12CN3CC(C(C)C)(CN(C1)C3c1ccccc1O)C2=O (centres undefined) | 94.4% (inactive) | 120% (inactive) | 104% (inactive) | 75.9% (inactive) | 87% (inactive) | 66.6 | 192% (inactive) | 10.3% (inactive) | 94.7% (inactive) | 6% (inactive) | -10.3% (inactive) | -9.47% (inactive) | -6% (inactive) | 99% (inactive) | 0.12 (inactive) | 5% (inactive) | -6.55% (inactive) |
| CC1(C)Cc2ccccc2-c2n[nH]c(=S)n21 | 99.1% (inactive) | 102% (inactive) | 101% (inactive) | 102% (inactive) | 104% (inactive) | 61.1 | 203% (inactive) | 9.63% (inactive) | 92.5% (inactive) | 2% (inactive) | -1.77% (inactive) | 56.7% (active) | -1.77% (inactive) | 97.2% (inactive) | 0.19 (inactive) | 11% (inactive) | -14.8% (inactive) |
| O=C1c2ccccc2C(=O)N1/N=C/c1ccc(Oc2ccc([N+](=O)[O-])cn2)cc1 | 103% (inactive) | 107% (inactive) | 115% (inactive) | 92% (inactive) | 107% (inactive) | 56.2 | 38.7% (inactive) | 12% (inactive) | 106% (inactive) | 0% (inactive) | -4.65% (inactive) | 2.91% (inactive) | -3.15% (inactive) | 92.5% (inactive) | -0.01 (inactive) | -7% (inactive) | -7.57% (inactive) |
| COc1ccccc1N1CCN(CC(O)COc2cccc3ccccc23)CC1 (centres undefined) | 102% (inactive) | 105% (inactive) | 98.3% (inactive) | 109% (inactive) | 118% (inactive) | 64.3 | 192% (inactive) | 8.25% (inactive) | 97.5% (inactive) | 6% (inactive) | -24.7% (inactive) | -5.11% (inactive) | 5.97% (inactive) | 107% (inactive) | -0.09 (inactive) | -4% (inactive) | 4.86% (inactive) |
| CSCC[C@H](NC(=O)OC(C)(C)C)C(=O)N1CCC(C(=O)N[C@@H](C)C(=O)O)CC1 | 99.6% (inactive) | 105% (inactive) | 102% (inactive) | 89.4% (inactive) | 98.8% (inactive) | 65.4 | 154% (inactive) | 9.71% (inactive) | 98.8% (inactive) | 2% (inactive) | 6.5% (inactive) | -16% (inactive) | -1.98% (inactive) | 103% (inactive) | -0.22 (inactive) | 8% (inactive) | 0.41% (inactive) |
| CC(C)CN(C)Cc1c(C(=O)N2CCc3ccccc3C2)nc2ccc(Cl)cn12 | 105% (inactive) | 103% (inactive) | 107% (inactive) | 98% (inactive) | 105% (inactive) | 62.4 | 147% (inactive) | 8.29% (inactive) | 99.2% (inactive) | 0% (inactive) | -16.8% (inactive) | 20.6% (inactive) | -4% (inactive) | 104% (inactive) | 0.22 (inactive) | 11% (inactive) | -13.3% (inactive) |
| COc1cccc2c(O)cc(=O)n(C)c12 | 96.9% (inactive) | 111% (inactive) | 96.7% (inactive) | 116% (inactive) | 100% (inactive) | 61.5 | 169% (inactive) | 3.67% (inactive) | 98.4% (inactive) | -1% (inactive) | 5.82% (inactive) | 25% (inactive) | -5.16% (inactive) | 101% (inactive) | -0.17 (inactive) | 4% (inactive) | -21.6% (inactive) |
